Results filed as inconclusive are left out. Entries that show only a call come without a potency. Values without a mark were called inactive. The source made the active and inactive calls. Unless noted, calls follow the shape of the dose curve; as a rule, active = well fitted curve in the direction sought with a large enough effect in the repeat runs; inconclusive = weak or mixed curves; inactive = no such curve, though single readings can be large; an effect the other way counts as inactive or inconclusive.
Key:
[1] = target: Retinoic acid receptor RXR-alpha (Homo sapiens) (UniProt P19793); experiment: qHTS assay to identify small molecule agonists of the RXR signaling pathway (AID 1159527; calls by dose curve; also: nearly all actives have a fitted effect of over 35% in size; also: potency is read from the fitted curve at half-maximal effect)
Chain of Retinoic acid receptor RXR-alpha (Homo sapiens) (P19793 whole entry, looked up): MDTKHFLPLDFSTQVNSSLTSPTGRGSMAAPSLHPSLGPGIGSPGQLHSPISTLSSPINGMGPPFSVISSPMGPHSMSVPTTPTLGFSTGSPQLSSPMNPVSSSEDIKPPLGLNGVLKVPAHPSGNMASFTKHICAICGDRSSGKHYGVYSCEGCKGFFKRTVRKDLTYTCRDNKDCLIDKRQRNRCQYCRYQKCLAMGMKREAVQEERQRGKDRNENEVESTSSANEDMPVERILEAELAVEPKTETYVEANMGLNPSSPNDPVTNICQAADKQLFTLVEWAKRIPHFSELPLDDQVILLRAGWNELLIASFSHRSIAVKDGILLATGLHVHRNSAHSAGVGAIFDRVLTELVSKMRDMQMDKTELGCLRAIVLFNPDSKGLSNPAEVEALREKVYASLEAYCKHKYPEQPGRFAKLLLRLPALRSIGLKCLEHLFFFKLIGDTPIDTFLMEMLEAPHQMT
In short: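 GeneBLAzer RXR-alpha-UAS-bla HEK 293T cells in medium with 2% charcoal-stripped FBS, pre-incubated 5 hr at 37 C, then exposed to compounds 16 hr. Beta-lactamase reporter read by FRET substrate, 2 hr room temperature, 460/530 nm emission.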

[2] = qHTS assay to identify small molecule agonists of the RXR signaling pathway - cell viability counter screen (AID 1159529); also: series mostly up to about 77 µM; nearly all actives have a fitted effect of over 50% in size
In short: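 RXR-alpha-UAS-bla HEK 293T cells in medium with 2% charcoal-stripped FBS were preincubated 5 hr, then exposed to compounds for 16 hr at 37 C. Viability was read as CellTiter-Glo luminescence after 30 min at room temperature.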

[3] = qHTS assay to identify small molecule antagonists of the retinoic acid receptor (RAR) signaling pathway (AID 1159552; also: nearly all actives have a fitted effect of over 50% in size; also: potency is read from the fitted curve at half-maximal effect)
In short: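 RARE-luc C3RL4 cells; cpds + 1 uM (final) retinol, 6 hr, 37 C/5% CO2; luciferase reagent, 30 min RT, luminescence readout. Inhibitors of retinol-driven signal scored.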

[4] = qHTS assay to identify small molecule agonists of the retinoic acid receptor (RAR) signaling pathway (AID 1159553); also: potency is read from the fitted curve at half-maximal effect
In short: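 C3RL4 RARE-luciferase cells were seeded at 1,000/well and grown overnight at 37 C, then exposed to compounds for 6 hr at 37 C, 5% CO2. Luciferase reagent was added and luminescence was read after 30 min at room temperature.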

[5] = qHTS assay to identify small molecule antagonists of the estrogen related receptor (ERR) signaling pathway from Tox21 library - cell viability counter screen (AID 1224834); also: nearly all actives have a fitted effect of over 30% in size
In short: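 ERR reporter cells, 2,000 per well, rested 6 h, then exposed to compound in DMSO for 17.5 hours at 37 C. Viability read as fluorescence after 30 min with CellTiter-Fluor.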

[6] = target: Luciferin 4-monooxygenase (Photinus pyralis) (UniProt P08659); experiment: qHTS assay to identify small molecule inhibitors of firefly luciferase (AID 1224835); also: nearly all actives have a fitted effect of over 25% in size; also: potency is read from the fitted curve at half-maximal effect; as to activity change, negative = inhibition: series mostly up to about 120 µM
Chain of Luciferin 4-monooxygenase (Photinus pyralis) (P08659 whole entry, looked up): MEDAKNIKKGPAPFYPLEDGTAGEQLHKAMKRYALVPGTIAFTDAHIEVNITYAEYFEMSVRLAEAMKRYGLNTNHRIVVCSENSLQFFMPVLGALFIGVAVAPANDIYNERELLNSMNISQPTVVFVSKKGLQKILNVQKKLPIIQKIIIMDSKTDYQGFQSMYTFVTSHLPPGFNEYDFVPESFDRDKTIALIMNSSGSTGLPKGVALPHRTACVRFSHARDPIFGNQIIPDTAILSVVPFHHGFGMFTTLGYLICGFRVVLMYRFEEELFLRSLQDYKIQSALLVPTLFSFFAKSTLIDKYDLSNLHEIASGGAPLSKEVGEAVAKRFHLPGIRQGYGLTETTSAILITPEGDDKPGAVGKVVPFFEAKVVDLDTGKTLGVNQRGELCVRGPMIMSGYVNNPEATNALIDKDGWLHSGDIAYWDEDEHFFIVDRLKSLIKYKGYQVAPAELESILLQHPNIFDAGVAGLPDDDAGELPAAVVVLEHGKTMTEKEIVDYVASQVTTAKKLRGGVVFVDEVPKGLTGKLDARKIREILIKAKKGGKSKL
In short: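 Quantitative HTS format; KM concentrations of both substrates. Purified P. pyralis FLuc activity quantified from luminescence images.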

[7] = qHTS assay to identify small molecule agonists of the constitutive androstane receptor (CAR) signaling pathway - cell viability counter screen (AID 1224836); also: series mostly up to about 92 µM; nearly all actives have a fitted effect of over 45% in size
In short: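 HepG2 cells stably carrying hCAR and a CYP2B6-2.2kb reporter were plated 4 h, then given compounds at 15 concentrations plus PK11195 (final 0.75 uM). After 23 h at 37 C, viability was read by CellTiter-Fluor fluorescence.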

[8] = qHTS assay to identify small molecule antagonists of the constitutive androstane receptor (CAR) signaling pathway - cell viability counter screen (AID 1224837); also: series mostly up to about 92 µM; nearly all actives have a fitted effect of over 45% in size
In short: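 HepG2 cells stably carrying hCAR and CYP2B6-2.2kb reporter, stimulated with 50 nM CITCO and compounds at 15 concentrations for 23 h at 37 C. Viability measured by CellTiter-Fluor fluorescence.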

[9] = target: Nuclear receptor subfamily 1 group I member 3 (Homo sapiens) (UniProt Q14994); experiment: qHTS assay to identify small molecule antagonists of the constitutive androstane receptor (CAR) signaling pathway (AID 1224838); also: nearly all actives have a fitted effect of over 40% in size
Chain of Nuclear receptor subfamily 1 group I member 3 (Homo sapiens) (Q14994 whole entry, looked up): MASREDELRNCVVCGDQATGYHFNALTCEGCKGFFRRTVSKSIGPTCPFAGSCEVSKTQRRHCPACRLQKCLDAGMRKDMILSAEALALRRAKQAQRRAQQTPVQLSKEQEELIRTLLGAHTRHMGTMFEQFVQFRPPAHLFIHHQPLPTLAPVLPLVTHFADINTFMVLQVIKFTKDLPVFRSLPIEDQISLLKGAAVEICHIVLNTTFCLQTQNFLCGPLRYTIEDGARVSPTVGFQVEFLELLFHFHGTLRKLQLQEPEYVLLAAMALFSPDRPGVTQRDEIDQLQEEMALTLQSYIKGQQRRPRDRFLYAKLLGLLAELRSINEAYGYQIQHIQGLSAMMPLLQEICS
In short: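 HepG2 cells stably carrying hCAR and a CYP2B6-2.2kb luciferase reporter, seeded 4 hrs before compound (15 concentrations). Stimulated with 50 nM CITCO for 24 hr at 37 C. ONE-Glo luminescence read after 30 min at room temperature.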

[10] = target: Nuclear receptor subfamily 1 group I member 3 (Homo sapiens) (UniProt Q14994); experiment: qHTS assay to identify small molecule agonists of the constitutive androstane receptor (CAR) signaling pathway (AID 1224839); also: nearly all actives have a fitted effect of over 15% in size; also: potency is read from the fitted curve at half-maximal effect; as to activation: series mostly up to about 92 µM
In short: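 HepG2 cells stably expressing hCAR and a CYP2B6-2.2kb luciferase reporter were treated with compounds at 15 concentrations plus 0.75 uM PK11195 (final) for 24 h at 37 C; luminescence was read after ONE-Glo addition.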

[11] = qHTS assay to identify small molecule antagonists of the estrogen related receptor signaling pathway with the pleiotropic PPARgamma coactivator (PGC) from Tox21 10K library - cell viability counter screen (AID 1224840; active = well fitted cell-killing curve with a large enough effect in the repeat runs, not every such curve was filed as active; also: nearly all actives have a fitted effect of over 40% in size)
In short: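 PGC/ERR cells (2,000/well) plated 6 h, then compound-treated for 17.5 h at 37 C. Viability measured by CellTiter-Fluor fluorescence after 30 min at 37 C, multiplexed with the pathway assay.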

[12] = qHTS assay to identify small molecule antagonists of the estrogen related receptor signaling pathway with the pleiotropic PPARgamma coactivator (PGC) from Tox21 10K library (AID 1224841; call rule not given here; also: series mostly up to about 92 µM; actives are mostly falling curves and most rising ones were filed inactive; nearly all actives have a fitted effect of over 50% in size)
In short: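 PGC/ERR cell line, 2,000 cells/well, pre-incubated 6 hours at 37 C, then exposed to compounds for 18 hours at 37 C; luciferase read with One-Glo luminescence after 30 min at room temperature.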

[13] = qHTS assay to identify small molecule agonists of the estrogen related receptor signaling pathway with the pleiotropic PPARgamma coactivator (PGC) from Tox21 10K library (AID 1224842); also: nearly all actives have a fitted effect of over 15% in size; also: potency is read from the fitted curve at half-maximal effect
In short: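 PGC/ERR reporter cells (NTP line) were seeded 2,000 per well, rested 6 h at 37 C/5% CO2, then pin-dosed with compounds in DMSO for 18 h at 37 C; luciferase read by One-Glo luminescence after 30 min at room temperature.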

[14] = qHTS assay to identify small molecule antagonists of the retinoid acid receptor (RAR) signaling pathway - cell viability counter screen (AID 1159551); also: nearly all actives have a fitted effect of over 35% in size
In short: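 C3RL4 RARE-luciferase cells, 1,000/well, incubated overnight, then dosed with compound plus 1 uM retinol (final). After 6 hr at 37 C, viability read by CellTiter-Glo ATP luminescence following 30 min at room temperature.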

SMILES: CC12CCC(CC1=O)C2(C)C (stereo not drawn)
- Potency [1]: inactive
- Potency [2]: inactive
- Potency [3]: inactive
- Potency [4]: inactive
- Potency [5]: inactive
- Potency [6]: inactive
- outcome [7]: inactive
- outcome [8]: inactive
- Potency [9]: inactive
- Potency [10]: inactive
- outcome [11]: inactive
- Potency [12]: inactive
- Potency [13]: inactive

SMILES: CCCc1ccc(N)cc1
- Potency [1]: inactive
- Potency [2]: inactive
- outcome [14]: inactive
- Potency [5]: inactive
- outcome [7]: inactive
- outcome [8]: inactive
- Potency [10]: inactive
- outcome [11]: inactive

SMILES: O=C1OC(=O)c2cc([N+](=O)[O-])ccc21
- Potency [1]: inactive
- Potency [2]: inactive
- outcome [14]: inactive
- Potency [5]: inactive
- outcome [7]: inactive
- outcome [8]: inactive
- outcome [11]: inactive

SMILES: NC(=O)c1c(Cl)cccc1Cl
- Potency [1]: inactive
- Potency [2]: inactive
- outcome [14]: inactive
- Potency [5]: inactive
- Potency [6]: inactive
- outcome [7]: inactive
- Potency [10]: inactive
- outcome [11]: inactive
- Potency [12]: inactive
- Potency [13]: inactive

SMILES: CCCOCC(C)OCC(C)O (stereo not drawn)
- Potency [1]: inactive
- Potency [2]: inactive
- outcome [14]: inactive
- Potency [5]: inactive
- outcome [7]: inactive
- outcome [11]: inactive
- Potency [12]: inactive
- Potency [13]: inactive

SMILES: c1ccc(CCCc2ccccn2)cc1
- Potency [1]: inactive
- Potency [2]: inactive
- outcome [14]: inactive
- Potency [5]: inactive
- Potency [6]: 31.7 µM (active)
- outcome [7]: inactive
- Potency [9]: inactive
- outcome [11]: inactive
- Potency [12]: inactive

SMILES: NC(=O)Nc1nc2ccccc2[nH]1
- Potency [1]: inactive
- Potency [2]: inactive
- Potency [3]: inactive
- Potency [4]: inactive
- Potency [5]: inactive
- Potency [6]: inactive
- outcome [7]: inactive
- outcome [8]: inactive
- Potency [9]: inactive
- Potency [10]: inactive
- outcome [11]: inactive

SMILES: NC(=S)Nc1cccc2ccccc12
- activation [1]: 6.32% [at 6.98 µM]
- activity change, negative = cytotoxicity [2]: -0.564% [at 6.97 µM]
- activity change, negative = cytotoxicity [14]: 3.14% [at 8.39 µM]
- viability change, negative = cytotoxic [5]: 1.64% [at 8.39 µM]
- activity change, negative = inhibition [6]: 2.89% [at 10.5 µM]
- viability change, negative = cytotoxic [7]: -0.893% [at 8.39 µM]
- activity, negative = inhibition [9]: 3.74% [at 8.39 µM]
- activation [10]: 2.72% [at 8.39 µM]
- viability change, negative = cytotoxic [11]: 3.04% [at 8.39 µM]

SMILES: COc1cccc(Br)c1
- Potency [1]: inactive
- Potency [2]: inactive
- outcome [14]: inactive
- Potency [5]: inactive
- Potency [6]: inactive
- outcome [7]: inactive
- outcome [8]: inactive
- outcome [11]: inactive
- Potency [12]: inactive
- Potency [13]: inactive

SMILES: CC1CCN(CCCC(=O)c2ccc(F)cc2)CC1
- Potency [1]: inactive
- Potency [2]: inactive
- outcome [14]: inactive
- Potency [5]: inactive
- outcome [7]: inactive
- Potency [9]: inactive
- Potency [10]: inactive
- outcome [11]: inactive
- Potency [12]: inactive
- Potency [13]: inactive

SMILES: NC(N)=NS(=O)(=O)c1ccc(N)cc1
- Potency [1]: inactive
- Potency [2]: inactive
- outcome [14]: inactive
- Potency [5]: inactive
- Potency [6]: inactive
- outcome [7]: inactive
- outcome [11]: inactive

SMILES: CCCCNc1ccccc1
- Potency [2]: inactive
- outcome [14]: inactive
- Potency [3]: inactive
- Potency [4]: inactive
- Potency [5]: inactive
- Potency [6]: inactive
- outcome [7]: inactive
- outcome [8]: inactive
- Potency [9]: inactive
- Potency [10]: inactive
- outcome [11]: inactive

SMILES: CC(=O)NC(Cc1ccccc1)C(=O)O (stereo not drawn)
- Potency [2]: inactive
- outcome [14]: inactive
- Potency [3]: inactive
- Potency [4]: inactive
- Potency [5]: inactive
- Potency [6]: inactive
- outcome [7]: inactive
- outcome [8]: inactive
- Potency [9]: inactive
- Potency [10]: inactive
- outcome [11]: inactive

SMILES: N#CCc1ccccc1[N+](=O)[O-]
- Potency [1]: inactive
- outcome [14]: inactive
- Potency [3]: inactive
- Potency [4]: inactive
- Potency [5]: inactive
- Potency [6]: inactive
- outcome [7]: inactive
- outcome [8]: inactive
- Potency [9]: inactive
- Potency [10]: inactive
- outcome [11]: inactive

SMILES: O=C(O)Cc1cc(I)c(Oc2cc(I)c(O)c(I)c2)c(I)c1
- Potency [1]: 15.2 µM (active)
- outcome [14]: inactive
- Potency [3]: 42.4 µM (active)
- Potency [4]: inactive
- Potency [5]: inactive
- outcome [7]: inactive
- Potency [9]: inactive
- Potency [10]: inactive
- outcome [11]: inactive

SMILES: Oc1ccc2c(c1)OC[C@@H](N1CCC(O)(c3ccc(F)cc3)CC1)[C@H]2O
- Potency [2]: inactive
- outcome [14]: inactive
- Potency [3]: inactive
- Potency [4]: 531 nM (active)
- Potency [5]: inactive
- Potency [6]: 1.55 µM (active)
- outcome [7]: inactive
- outcome [8]: inactive
- Potency [9]: inactive
- Potency [10]: 3.76 µM (active)
- outcome [11]: inactive
- Potency [12]: inactive
- Potency [13]: 4.73 µM (active)

SMILES: CC(C)c1cccc(C(C)C)c1N
- Potency [1]: inactive
- outcome [14]: inactive
- Potency [3]: inactive
- Potency [4]: inactive
- Potency [5]: inactive
- Potency [6]: inactive
- outcome [7]: inactive
- outcome [8]: inactive
- Potency [9]: inactive
- Potency [10]: inactive
- outcome [11]: inactive
- Potency [12]: inactive
- Potency [13]: inactive

SMILES: Cc1ccc(N)cc1[N+](=O)[O-]
- Potency [1]: inactive
- Potency [2]: inactive
- Potency [6]: inactive
- outcome [7]: inactive
- outcome [8]: inactive
- Potency [9]: inactive
- Potency [10]: inactive
- outcome [11]: inactive
